From PubChem
In the library only some 0.75% were active in any assay of this set; here they are far more common.
TcdB GH inh – TcdB glycohydrolase inhibition | P18177 | TcdB glycohydrolase enzymatic assay, plate reader | inhibition, % at 9.99 µM | 350,000 tested, 0.24% active; in the data active means inhibition above about 10%
Yp Topo-I inh – inhibitors of Yersinia pestis topoisomerase I. 360,000 tested, 0.064% active. Y. pestis Topo-I cleavage product accumulation, plate reader. activity, % at 10 µM; in the data active means activity above about 50%, passing the limit was not always enough
Sa RN4220 lethal – kills Staphylococcus aureus RN4220. S. aureus RN4220 growth, OD600, 16 h. inhibition, % (test concentration not listed). 330,000 tested, 0.33% active. AID 1259311; in the data active means inhibition above about 85%;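 further: plate controls were untreated cells for no effect and reference antibiotic for full effect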
ugtP null kill – kills S. aureus RN4220 lacking UgtP; S. aureus RN4220 ugtP deletion, OD600 growth, 16 h; growth inhibition, % (concentration not given with the values); 330,000 tested, 0.54% active; AID 1259309; in the data active means growth inhibition above about 68%;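 further: plate controls were untreated wells for no effect and antibiotic for full effect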
Mtb hypoxia inh – reduces hypoxia-regulated biosensor signal in M. tuberculosis | fluorescence inhibition, % (test concentration not listed) | AID 1159583 | M. tuberculosis hypoxia-regulated fluorescent reporter, fluorescence | 300,000 tested, 0.1% active; in the data active means fluorescence inhibition mostly above about 23%, no sharp cut-off; inactive means mostly below about 17%
BioA inh – BioA (M. tuberculosis) enzyme inhibition; purified M. tuberculosis BioA enzyme, plate reader; inhibition, % at 9.99 µM; 360,000 tested, 0.096% active; AID 602481; in the data active means inhibition above about 40%
* = called active by the depositor.

Results for C(=C\c1nccc2c1[nH]c1ccccc12)/c1ccccc1 ?
TcdB GH inh: 1.2; Yp Topo-I inh: -23.1

How did COc1cccc(C=NNc2snc(SC)c2C#N)c1O do in these assays?
Sa RN4220 lethal: 95.9*; ugtP null kill: 96.4*

What do the screens show for `CN(CCN1CCOCC1)C(=O)CC1C(=O)NCCN1Cc1ccccc1C(F)(F)F` (centres undefined)?
TcdB GH inh: 19.1*; Yp Topo-I inh: -5.1; Sa RN4220 lethal: 0.1; ugtP null kill: 2.7; Mtb hypoxia inh: -13.2; BioA inh: -4.1

How did CCOC(=O)Cc1csc(NC(=O)c2c(O)c3ccccc3n(CC(C)C)c2=O)n1 do in these assays?
TcdB GH inh: -0.5; Yp Topo-I inh: 2.8; Sa RN4220 lethal: 97.0*; ugtP null kill: 97.6*; Mtb hypoxia inh: 20.1; BioA inh: -2.1

Results for COc1ccc(/C=C2/SC(=S)N(NS(=O)(=O)c3ccc(C)cc3)C2=O)cc1 ?
TcdB GH inh: 0.7; Yp Topo-I inh: 4.8; Sa RN4220 lethal: 64.1; ugtP null kill: 81.7*; Mtb hypoxia inh: 19.9; BioA inh: 1.7

Results for Fc1ccc(/C=C\c2nccc3c2[nH]c2ccccc23)cc1 ?
TcdB GH inh: 11.5*; Yp Topo-I inh: -16.6; Sa RN4220 lethal: 67.6; ugtP null kill: 71.0; Mtb hypoxia inh: 2.6; BioA inh: 1.3

Results for CC(Oc1ccc(Cl)cc1Cl)C(=O)NC(=S)N1CCc2ccccc21 (centres undefined) ?
TcdB GH inh: 0.5; Yp Topo-I inh: 20.0; Sa RN4220 lethal: 99.0*; ugtP null kill: 98.4*; Mtb hypoxia inh: -7.7; BioA inh: -0.2

What do the screens show for `CC(C)(C)NN=C1CC(c2ccccc2)Oc2ccccc21` (centres undefined)?
Sa RN4220 lethal: -8.4; ugtP null kill: 93.6*; Mtb hypoxia inh: 14.5

What do the screens show for `Cc1ccc(CS(=O)Cc2ccc(C(=O)N3CCN(c4cccc(C)c4C)CC3)o2)cc1` (centres undefined)?
TcdB GH inh: -0.3; Yp Topo-I inh: 23.3

Results for CCOc1ccc2oc(C(=O)OCC(=O)N(CC(C)C)c3c(N)n(Cc4ccccc4)c(=O)[nH]c3=O)c(C)c2c1 ?
TcdB GH inh: 1.0; Yp Topo-I inh: 18.1; Sa RN4220 lethal: 7.8; ugtP null kill: -8.6; Mtb hypoxia inh: 2.2; BioA inh: -1.1

What do the screens show for `Cc1ccc(S(=O)(=O)NN2C(=O)/C(=C/c3ccc(F)cc3)SC2=S)cc1`?
TcdB GH inh: 0.5; Yp Topo-I inh: 8.0; Sa RN4220 lethal: 84.9*; ugtP null kill: 88.9*; Mtb hypoxia inh: 11.3; BioA inh: -0.4

What do the screens show for `O=C1NC(Cc2ccccc2)c2nc3cc(F)ccc3c(=O)n2-c2cc3ccccc3cc21` (centres undefined)?
TcdB GH inh: 0.1; Yp Topo-I inh: inconclusive; BioA inh: -0.9

Results for CCOC(=O)c1cnc(-c2ccccc2)nc1Oc1ccccc1 ?
Yp Topo-I inh: 37.1; Sa RN4220 lethal: -5.8; ugtP null kill: 86.0*; BioA inh: -1.1

Results for COc1ccc(NC(=O)c2cc(S(=O)(=O)N3CCc4ccccc43)cn2C)c(OC)c1 ?
Yp Topo-I inh: 33.5; BioA inh: -0.7

How did CC(C)CC(NC(=O)c1nc[nH]c1C(=O)NCCCCCNC(=O)OC(C)(C)C)C(=O)OCc1ccccc1 (centres undefined) do in these assays?
Sa RN4220 lethal: 7.6; ugtP null kill: 10.1; Mtb hypoxia inh: 2.9

What do the screens show for `CC(C)(C)c1cc(C(=O)NN=Cc2ccccc2O)n(-c2ccccc2)n1`?
Sa RN4220 lethal: 67.8; ugtP null kill: 99.9*; Mtb hypoxia inh: 14.8

What do the screens show for `Nc1ncnc(N)c1N=Nc1ccccc1`?
TcdB GH inh: 0.3; Yp Topo-I inh: -3.6; Sa RN4220 lethal: 14.7; ugtP null kill: 7.2; Mtb hypoxia inh: -4.0; BioA inh: 0.0

How did CC(C)C(=O)Nc1cccc(NC(=S)NC(=O)c2ccc(Cl)cc2)c1 do in these assays?
Yp Topo-I inh: 5.7; Sa RN4220 lethal: 2.0; ugtP null kill: 83.0*; Mtb hypoxia inh: 0.6; BioA inh: 0.4

Results for O=C1OCC/C1=C\c1ccc(O)cc1 ?
TcdB GH inh: 20.5*; Yp Topo-I inh: -0.4; Sa RN4220 lethal: 1.5; ugtP null kill: 4.1; Mtb hypoxia inh: 6.7; BioA inh: 0.3

What do the screens show for `COc1ccc(NC(=O)N(C)CC2Oc3ccc(NC(=O)Nc4ccc5c(c4)OCO5)cc3C(=O)N(C(C)CO)CC2C)cc1` (centres undefined)?
Sa RN4220 lethal: 3.3; ugtP null kill: 1.2; Mtb hypoxia inh: 2.1

How did CSc1cccc(NC(=O)CCc2ccccc2)c1 do in these assays?
TcdB GH inh: 10.6*; Yp Topo-I inh: 12.2; Sa RN4220 lethal: 2.0; ugtP null kill: -0.3; Mtb hypoxia inh: -5.6

How did CCOc1ccc(N2C(=O)Nc3ccccc3C2(O)C(=O)NCc2ccc3c(c2)OCO3)cc1 (centres undefined) do in these assays?
Yp Topo-I inh: 9.6; Sa RN4220 lethal: 2.5; ugtP null kill: -1.4; Mtb hypoxia inh: 5.5; BioA inh: -0.5

What do the screens show for `CC(C)C(=O)Nc1cccc(NC(=S)NC(=O)c2ccc3c(c2)OCO3)c1`?
TcdB GH inh: 0.3; Yp Topo-I inh: -10.9; Sa RN4220 lethal: 3.2; ugtP null kill: -1.6; Mtb hypoxia inh: -8.9; BioA inh: -3.2

How did Cc1onc(-c2c(F)cccc2Cl)c1C(=O)NC1C(=O)N2C1SC(C)(C)C2C(=O)O (centres undefined) do in these assays?
Sa RN4220 lethal: 100.5*; ugtP null kill: 100.3*; Mtb hypoxia inh: 24.1

What do the screens show for `CC1CC(=O)N(c2ccc(NCCc3ccc(O)cc3)c([N+](=O)[O-])c2)C1=O` (centres undefined)?
TcdB GH inh: 12.1*; Yp Topo-I inh: -1.9; Sa RN4220 lethal: 4.3; ugtP null kill: -5.9; Mtb hypoxia inh: 17.6; BioA inh: 4.4

What do the screens show for `CC(C(=O)NC1C(=O)N2C(C(=O)O)=C(CSc3nnnn3C)CSC12)n1cc(Br)cn1` (centres undefined)?
TcdB GH inh: -0.8; Yp Topo-I inh: 6.1; Sa RN4220 lethal: 100.2*; ugtP null kill: 99.8*

Results for CCN1C(=O)c2cccc3c(S(=O)(=O)Nc4ccccc4)ccc1c23 ?
Yp Topo-I inh: 19.0; Sa RN4220 lethal: 9.6; ugtP null kill: -7.9; Mtb hypoxia inh: 9.6; BioA inh: 5.5

What do the screens show for `Cn1ccc2ccc(C3=CC(=O)CC(c4ccc(F)cc4)C3)cc21` (centres undefined)?
Sa RN4220 lethal: -0.5; ugtP null kill: -17.1; Mtb hypoxia inh: 6.3

What do the screens show for `C=C(C)C(=O)N1CC2(CC(c3cccc(NC(=O)C=CC)c3)=NO2)CC1C(N)=O` (centres undefined)?
Sa RN4220 lethal: 5.9; ugtP null kill: 3.2; Mtb hypoxia inh: 11.1

How did C=CCOc1ccc(/C=C2\SC(=S)N(NS(=O)(=O)c3ccc(C)cc3)C2=O)cc1 do in these assays?
TcdB GH inh: -0.1; Yp Topo-I inh: 32.8; Sa RN4220 lethal: 62.9; ugtP null kill: 87.6*; Mtb hypoxia inh: 5.8; BioA inh: -0.6

How did Cc1cccc(C=Nn2c(-c3ccncc3)n[nH]c2=S)c1 do in these assays?
Sa RN4220 lethal: 5.9; ugtP null kill: 0.6; Mtb hypoxia inh: -2.1
